From PubChem
The list is not random: actives were taken first. Their share in the collection is about 4.1%.
KLF5 inh – kruppel-like factor 5 inhibition; AID 1700; DLD-1 KLF5 promoter-luciferase reporter, luminescence; hit rate 0.23% among 290,000; inhibition, % at 5 µM;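 active = inhibition above a per-plate limit of that plate's mean compound inhibition plus 3 SD, cut at about 60% in these data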;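 note: 0% = DMSO wells and 100% = LY294002 at 200 µM; higher means less KLF5 promoter-driven luciferase light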
Jurkat NFkB inh – inhibitors of the PMA/ionomycin-induced NF-kB reporter in Jurkat cells; PMA/ionomycin-induced NF-kB luciferase reporter, luminescence; inhibition, % at 4 µM; hit rate 0.53% among 330,000; AID 435003; in the data active = inhibition above about 50%
Mdm2 MdmX PPI – inhibitors of human Mdm2/MdmX interaction; hit rate 3% among 330,000; AID 485346; O15151+Q00987; inhibition, % at 8 µM; SaOS-2 split-luciferase Mdm2/MdmX complementation, luminescence;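 active = inhibition of at least 50% at 8 µM in the primary screen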
aSyn 5UTR inh – MLPCN primary screen, SNCA 5' untranslated region. inhibition, % (tested at 7.5 µM). alpha-synuclein 5'UTR reporter, inhibitor activity. hit rate 0.82% among 300,000; in the data active = inhibition above about 60%;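 note: H4 neuroglioblastoma cells stably carrying SNCA 5'UTR luciferase fusion; 0% = DMSO wells and 100% = positive control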
Gli-Sufu block – antagonists of Gli-Sufu signaling; inhibition, % at 5 µM; Sufu-KO-LIGHT fibroblasts, Gli luciferase reporter luminescence; hit rate 0.74% among 340,000;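 active = inhibition above about 55%, limit read from the data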;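 note: 0% = DMSO-treated cells and 100% = wells with medium but no cells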
697 NFkB inh – lowers PMA/ionomycin-induced NF-kB signal in 697 B cells. 697 B-cell NF-kB luciferase reporter, 16 h. AID 435022. inhibition, % at 4 µM. hit rate 0.33% among 330,000; in the data active = inhibition above about 35%
Gli antag conf – Gli-SUFU antagonism confirmation, single concentration; shares compounds with Gli-Sufu block; Sufu-KO-LIGHT cells, Gli luciferase reporter, luminescence; inhibition, % at 5 µM; hit rate 40% among 2,500; AID 602428;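 active = mean inhibition at 5 µM reaching about 45%, limit read from the data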;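 note: plate controls were DMSO-treated cells for no effect and wells lacking cells for full effect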
Gli cytotox – cytotoxic in Gli-SUFU antagonist counter-screen; hit rate 32% among 2,500; shares compounds with Gli-Sufu block; cytotoxicity, % at 5 µM; Sufu-KO-LIGHT cells cytotoxicity, ATP luminescence; AID 651994;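 active = mean cytotoxicity at 5 µM above about 25%, limit read from the data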;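 note: cells exposed to compound overnight for roughly 16 to 18 hours; plate controls were DMSO wells with cells for no effect and medium without cells for full effect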
Wnt3a counter – Wnt3a reporter inhibition counter-screen; Wnt-LIGHT cells, Wnt3a-driven luciferase reporter, luminescence; shares compounds with Gli-Sufu block; hit rate 20% among 2,500; inhibition, % at 6.25 µM;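 active = mean inhibition above about 25%, limit read from the data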
Numbers without * were called inactive; / = no result shown.

SMILES | KLF5 inh | Jurkat NFkB inh | Mdm2 MdmX PPI | aSyn 5UTR inh | Gli-Sufu block | 697 NFkB inh | Gli antag conf | Gli cytotox | Wnt3a counter
CCN1C[C@@H]2[C@@H]3C(=O)N(Cc4ccccc4)C(=O)[C@@H]3[C@](CC)(C(=O)OC)N2C1=NC | / | / | 12 | / | -1 | 13 | / | / | /
COc1ccc(-n2c(-c3ccc(Br)cc3)c[n+]3c2CCCCC3)cc1 | -30 | 26 | 20 | 2 | 88* | -36 | 86* | 41* | 23
Cc1ccc(S(=O)(=O)N2CCC(C(=O)N[C@@H](C)C(=O)Nc3ccc4c(c3)OCO4)CC2)cc1 | -23 | -14 | 6 | -5 | 53 | -11 | 21 | 15 | -4
COc1ccc(/C=C2\CCC/C(=C\c3ccc(OC)c(OC)c3OC)C2=O)c(OC)c1OC | -14 | 0 | 23 | -71 | 30 | -43 | / | / | /
CCOC(=O)CN1C(=O)C(CC)Oc2ccccc21 (centres undefined) | -16 | 11 | 5 | 16 | -3 | 17 | / | / | /
CN(C)CCCN(C(=O)c1ccc(S(=O)(=O)N2CCc3ccccc3C2)cc1)c1nc2c(F)cccc2s1 | -18 | -5 | 10 | 8 | 5 | -4 | / | / | /
Cc1ccccc1NC(=O)CSc1nc2cc3c(cc2cc1C)CCC3 | -30 | 47 | 42 | 15 | 54 | -33 | 40 | 29* | -41
CCOc1ccc(OCc2ccc(C(=O)N/N=C(\C)c3ccccn3)cc2)cc1 | -118 | / | / | 64* | 83* | / | 91* | 42* | 72*
O=C(CSc1ccc2nnc(-c3ccccn3)n2n1)Nc1ccc(F)cc1F | -17 | 18 | -3 | 1 | 3 | -41 | / | / | /
Cn1cc([N+](=O)[O-])c(C(=O)Nc2ccc(C(=O)N3CCCCC3)cc2)n1 | -8 | 6 | 27 | -5 | -5 | 13 | / | / | /
c1ccc(-c2nc3ccccn3c2NCc2ccc3c(c2)OCO3)cc1 | -26 | -11 | 6 | -38 | -4 | -22 | / | / | /
CCc1ccc2c(CN3CCN(S(=O)(=O)c4ccccc4F)CC3)cc(=O)oc2c1 | / | 2 | 18 | / | 56* | 14 | 14 | 0 | -15
Cc1nn2c(N3CCN(C)CC3)c3c(nc2c1-c1ccccc1)CCCC3 | 19 | 4 | 37 | -31 | 0 | -9 | / | / | /
CCc1noc(C)c1C(=O)OCC(=O)Nc1c(F)cccc1F | / | 3 | 0 | 3 | 1 | 11 | / | / | /
COc1ccc(/C=C2/SC(=S)N(CCC(=O)N3CCN(C)CC3)C2=O)cc1 | -11 | -3 | 12 | -17 | 29 | 1 | / | / | /
CCCCc1nnc(NC(=O)CSCc2cc(=O)n3cc(C)sc3n2)s1 | -27 | 1 | 13 | 9 | 51 | 3 | 14 | 10 | -12
Cc1ccc(NC(=O)CSCc2cc(=O)n3cc(C)sc3n2)cc1 | -23 | 4 | 17 | 4 | -11 | -15 | / | / | /
CCCC(=O)Nc1cc(C)c(NC(=O)c2ccccn2)cn1 | -29 | 2 | 14 | -30 | 59* | 9 | 6 | 5 | -51
CCOC(=O)C1=C(C)NC(C)=C(C(=O)OCC)C1C | 1 | -3 | 32 | 15 | 53 | 26 | 15 | 1 | 11
COC(=O)c1ccc2c(c1)C(NC(C)=O)CCc1cc(OC)c(OC)c(OC)c1-2 (centres undefined) | / | / | / | / | 65* | / | 60* | 57* | 14
COc1ccc(C(=O)N/N=C(\c2ccccc2)c2ccccn2)cc1 | 25 | / | / | 107* | 74* | / | 51* | 10 | 38*
Cc1cc(S(=O)(=O)NCc2ccncc2)c(C)cc1Br | -30 | 37 | 24 | -22 | 66* | 0 | 62* | 19 | 38*
O=C(CSc1n[nH]c(=O)n1-c1ccccc1)N1CCOCC1 | -44 | 1 | 20 | -3 | 53 | 4 | 22 | 11 | 15
O=c1[nH]c(C2CCN(S(=O)(=O)c3ccc(C(F)(F)F)cc3)CC2)nc2c1nnn2Cc1cccc(F)c1 | 0 | 6 | 34 | 15 | 56* | -23 | 19 | 25* | -57
COc1ccc(NS(=O)(=O)c2ccc(NC(=O)c3ccc(CN4CCOCC4)cc3)cc2)cc1 | -7 | 28 | -4 | 1 | 57* | -52 | 28 | 13 | 3
Cc1cccnc1NC(=O)c1ccc(Cl)c(S(=O)(=O)N2CCCCC2)c1 | / | 9 | 15 | 10 | -8 | 3 | / | / | /
